Assay outcomes deposited in PubChem BioAssay by National Center for Advancing Translational Sciences (NCATS).
AMA1 RON2 block: qHTS for Inhibitors of AMA1-RON; Towards Development of Antimalarial Drug Lead: Primary Screen; Potency, µM (top dose mostly 58.2 µM), without a hit: top-dose activity change, negative = inhibition, hits mostly inhibitors; Plasmodium falciparum AMA1 (3D7) - RON2 peptide interaction; 360,000 compounds, 0.2% hits; AlphaScreen AMA1-biotinylated RON2 peptide binding; AID 720542, 2013;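 also: potency is read from the fitted curve at half-maximal effect; 0% = vehicle wells and -100% = peptide control; nearly all actives have a fitted effect of over 45% in size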
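AMA1 (3D7) with his tag at 25 nM final met compounds first, then biotinylated RON2 peptide at 25 nM; detection used donor plus acceptor beads, 10 µg/mL apiece, read by AlphaScreen after 30 min at room temperature.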
Pf growth 48h: Primary qHTS for delayed death inhibitors of the malarial parasite plastid, 48 hour incubation | Potency, µM (doses to about 28.7 µM), inactives show top-dose activity change, negative = inhibition, usual class: inhibitors | 310,000 compounds, 5.9% hits | P. falciparum luciferase growth in erythrocytes, 48 h; also: potency is read from the fitted curve at half-maximal effect; % is scaled to controls: 0 for no effect and ±100 for the full control effect
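In quantitative HTS format, infected erythrocytes bearing luciferase-reporter parasites were treated for a single generation at 37 C. Luminescence after adding detection reagent served as the growth measure.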
NS1 function inh: qHTS Assay for Inhibitors of Influenza NS1 Protein Function; Potency, µM (doses to about 46.1 µM), for the others: at the top dose activity, positive = more growth; 270,000 compounds, 0.4% hits; AID 2326, 2010; calls by dose curve; also: potency is read from the fitted curve at half-maximal effect; actives are rising curves; nearly all actives have a fitted effect of over 50% in size
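S. cerevisiae expressing influenza A NS1, grown in glucose, washed, then diluted 1:100 into pH 6.0 -URA galactose medium with 23 nl compound. Growth recovery read as OD600; NS1-free strain serves as control.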
Pf growth 96h: Primary qHTS for delayed death inhibitors of the malarial parasite plastid, 96 hour incubation. AID 504834, 2011. Potency, µM (doses to about 28.7 µM), inactives show at the highest dose activity change, negative = inhibition, usual class: inhibitors. P. falciparum luciferase reporter growth, 96 h. 320,000 compounds, 6.9% hits; also: potency is read from the fitted curve at half-maximal effect; % is scaled to controls: 0 for no effect and ±100 for the full control effect
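Two parasite generations (96 h, 37 C, 5% CO2) of compound exposure in infected erythrocytes (0.05% parasitemia, 2% hematocrit). Luciferase-reporter P. falciparum; decreased luminescence indicates inhibited growth, aimed at apicoplast-acting delayed death.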
SARS PLP yeast: qHTS of Yeast-based Assay for SARS-CoV PLP; AID 485353, 2010; 330,000 compounds, 0.19% hits; S. cerevisiae expressing SARS-CoV PLpro, growth rescue; Potency, µM (doses to about 32.9 µM), without a hit: at the top dose activity, positive = growth rescue, usual class: activators; calls by dose curve; also: potency is read from the fitted curve at half-maximal effect; 0% is about no effect; nearly all actives have a fitted effect of over 55% in size
HCV inh: qHTS Assay for Inhibitors of Hepatitis C Virus (HCV). Huh7.5.1 HCVcc-Cre infection, luciferase reporter, 44 h. Potency, µM (highest dose often 41.8 µM), for the others: top-dose activity change, negative = inhibition, most hits filed as inhibitors. 340,000 compounds, 3.4% hits; also: potency is read from the fitted curve at half-maximal effect; % is scaled to controls: 0 for no effect and ±100 for the full control effect
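Reporter virus HCVcc-Cre (~0.5 moi) infects cells exposed to compound; seeding density 1,000 cells/well with 4 h settling beforehand. Luminescence, 15 sec read, taken 44 h post-infection following a 15 min RT substrate incubation.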
NS1 inh valid: Assay for Inhibitors of Influenza NS1 Protein Function: Hit Validation | 1,400 tested, under 10 active | influenza NS1 function cell assay, 15-point titration | activity change, negative = inhibition, % at 32.9 µM | shares compounds with NS1 function inh; calls by dose curve; also: 0% is about no effect
Flu PR8 replic: Assay for Inhibitors of Influenza NS1 Protein Function: Influenza virus replication assay in MDCK cells infected with virus A/PR/8/34 | virus titer (log TCID50), log10 TCID50 at 5 µM | shares compounds with NS1 function inh | AID 504647, 2011 | 95 compounds, 30% hits | MDCK infected influenza A/PR/8/34, virus titer TCID50; active compounds read low; call rule not given here
Active calls of the source: *; ? = inconclusive; / = no result given; [ ] = another dose, or the depositor's remark. A selection: hits, their analogues and other compounds. The true share with any hit is near 12%. Unless noted, calls follow the shape of the dose curve; as a rule, active = well fitted curve in the direction sought with a large enough effect; inconclusive = small, poorly fitted or top-dose-only effect, or another doubt; inactive = no such curve, though single readings can be large; an effect the other way counts as inactive or inconclusive.

SMILES | AMA1 RON2 block | Pf growth 48h | NS1 function inh | Pf growth 96h | SARS PLP yeast | HCV inh | NS1 inh valid | others
Cc1c(NC(=O)C2CCCN2S(=O)(=O)c2ccccc2)c(=O)n(-c2ccccc2)n1C (stereo unspecified) | -4% | 10% | 7.1µM* | -19% | 1% | 16% | -10
COc1ccc(CN2C(=O)CC(=O)NC2=O)cc1 | 2% | 1% | 3.5µM* | 4.1µM* | 0% | 23% | 26
C(=C\c1ccccc1)/C=N/Nc1nc2ccccc2s1 | 48% | 136% | 9% | 122% | 2% | -7% | /
CC(C)C(=O)NC(=S)Nc1c(Cl)ccc2nsnc12 | 1% | ? | 1% | ? | 5% | -12% | /
Cc1ccc2nc(N3CCN(C)CC3)c(C#N)cc2c1 | -2% | -16% | 6.3µM* | -10% | -4% | -17% | 0
CCn1c(NCc2ccccn2)nc2c1c(=O)n(C)c(=O)n2C | 72% | 8% | 4% | -7% | -9% | 21% | /
COc1cccc(NC(=O)C(Sc2nnc(-c3ccncc3)n2-c2ccc(Cl)cc2)c2ccccc2)c1 (stereo unspecified) | 13% | ? | 14µM* | ? | 5% | ? | 2
O=C(Nc1nc2ccc(S(=O)(=O)N3CCCCC3)cc2s1)c1ccncc1 | 32% | ? | 10µM* | -19% | 1% | -1% | -28
Cc1ccc(NC(=O)N[C@H](C(=O)O)C(C)C)c(C)c1 | -1% | 14% | 1% | 53% | 0% | 11% | /
COc1ccc(S(=O)(=O)N2CCOC2CNC(=O)C(=O)NCCc2c[nH]c3ccccc23)cc1C (stereo unspecified) | 0% | ? | 14µM* | 9.3µM* | -3% | 11µM* | 1
O=C(Nc1ccccc1)c1ccccc1C(=O)N1CCCCC1 | 0% | 7% | / | 35% | 0% | 6% | /
CCCC1(c2ccccc2)NC(=O)N(CC(=O)c2[nH]c(C)c(C(=O)OCC)c2C)C1=O (stereo unspecified) | 0% | 4.1µM* | ? | 8.3µM* | 0% | ? | 16 | Flu PR8 replic=6.7*
CCc1cc(C(=O)N2CCN(c3ncccn3)CC2)sc1C | -2% | ? | / | -10% | -3% | -1% | /
Cc1cc(C)c2c(n1)sc1c(-c3ccccc3)c(C#N)c(N)nc12 | -2%[2.32 µM] | 5% | 4.5µM* | 2% | -2% | 4% | 2
CC(=O)c1ccc(OCc2cc(C(=O)NCCc3ccc(Cl)cc3)no2)cc1 | 0% | 6% | -9% | -20% | 10% | -7% | /
O=C(COC(=O)/C=C/c1ccc(OC(F)F)cc1)NC1CCCCCC1 | -14% | / | / | / | 18% | 3% | /
O=c1cc(O)c2sc3nc(-c4cccnc4)cc(C(F)(F)F)c3c2[nH]1 | -4% | 6% | 10µM* | 4% | 14% | 15% | 18
Nc1c(C(=O)NCc2ccco2)sc2nc(N3CCOCC3)c3c(c12)CCCC3 | -8% | 9.3µM* | 25µM* | ? | 0% | ? | 0
NC(=O)[C@H]1CC2(CC(c3cccc(NC(=O)COc4ccc(Cl)cc4)c3)=NO2)CN1C(=O)CC(c1ccccc1)c1ccccc1 (stereo partly specified) | -2% | ? | 7% | ? | 1% | -7%[8.37 µM] | /
Cc1ccc(N/C(=C\C(=O)c2ccccc2)C(=O)O)cc1 | 31% | 80% | 3% | 20% | -2% | 12% | /
O=S(=O)(c1cccc2ccccc12)N1CCC2CC1c1cc(Cl)ccc12 (stereo unspecified) | -1% | / | / | / | / | -15%[8.37 µM] | /
CC(C)C(NC(=O)c1ccco1)C(=O)OCC(=O)N1CC(=O)Nc2ccccc21 (stereo unspecified) | 14% | 34% | / | -2% | 3% | -4% | /
COc1ccc(Br)c(Cn2c(C)c(C(=O)NCc3cccc([N+](=O)[O-])c3)sc2=O)c1 | -12% | / | / | / | / | / | /
NC(=O)c1ccc(-n2nnnc2SCC(=O)Nc2ccccc2F)cc1 | -9% | 24% | 4% | 13% | 0% | -23% | /
COc1ccccc1N1CCN(C2CCCCC2NS(=O)(=O)c2ccccc2)CC1 (stereo unspecified) | -5% | ? | -18% | -29% | -3% | ? | /
SMILES | AMA1 RON2 block | Pf growth 48h | NS1 function inh | Pf growth 96h | SARS PLP yeast | HCV inh | NS1 inh valid | others
CC(=O)c1c(C)[nH]c(C(=O)Nc2cccc(S(=O)(=O)N3CCCC3)c2)c1C | 17% | / | / | / | 3% | ? | /
C=CCNC(=O)/C(=C\C=C\c1ccccc1)NC(=O)c1ccc(OCCCC)cc1 | -8% | 35% | 11µM* | 88% | -13% | -12% | ?
COc1ccc(C(=O)Oc2cc(/C=N/NC(N)=S)ccc2OC)cc1 | 2% | 4% | 8.9µM* | 40% | ? | -5% | -39
CCc1ccc2[nH]c(=O)c(CN(Cc3ccc(F)cc3)C(c3nnnn3CCN3CCOCC3)C(C)C)cc2c1 (stereo unspecified) | -1% | 19% | 18% | 75% | 2% | 23% | /
COc1ccc(S(=O)(=O)Nc2cc(C(=O)NC3CCCCCC3)ccc2N2CCOCC2)cc1 | -9% | 11% | 10µM* | ? | 14% | -17% | 1
CN(C)S(=O)(=O)c1ccc2oc(SCC(=O)NCC(F)(F)F)nc2c1 | 5% | ? | 10µM* | 28% | ? | 6% | 3
C1=C(CCNC2=NCCCCC2)CCCC1 | 0% | -21% | 20µM* | -28% | 17% | 15% | -11
COC(=O)C1=C(C)OC(N)=C(C#N)C1c1c(C)nn(C)c1C (stereo unspecified) | 5% | 29% | 2.2µM* | ? | 10% | 15% | 10
S=C(NCCc1ccccc1)N/N=C/c1ccccc1Cl | -9%[2.32 µM] | 18% | -23% | 207% | 24% | 5% | /
Cc1ccc(-c2nn(CC(=O)NN3CCOCC3)c(=O)c3ccccc23)cc1 | 2% | 26% | 0% | 19% | 0% | 5% | /
